About 83,000 compounds went through this panel and 20% of them were active in at least one assay; those are over-represented in the sample as a whole.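 The endpoint reported here, percent growth, reads 100 for growth as untreated, 0 for no net growth and -100 for all cells dead.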 Values without a mark were called inactive. Calls of active or inactive are those of the source. How the source made its calls: active means growth percent below 10; inactive means the rest.

What all share (experiment): NCI-60 one-dose screen, 48 h (100 = growth as untreated, 0 = no growth, -100 = all killed)
Settings in all cases: 10 µM unless noted

In experiment [1] the test system is HCT-15 colon.
Experiment [2] has as its system HT29 colon.
Experiment [3] relates to SNB-75 CNS.
The subject of experiment [4] is SNB-19 CNS.
Experiment [5] deals with U251 CNS.
Experiment [6] concerns PC-3 prostate.
The test system of experiment [7] is SK-MEL-5 melanoma.
Experiment [8] concerns UACC-62 melanoma.
Experiment [9] relates to LOX IMVI melanoma.
The test system of experiment [10] is SK-MEL-28 melanoma.

In the case of `OCCCCCNC1CCCCC1`, the growth was 96.1% in experiment [1]; 90.7% in [2]; 101% in experiment [3]; 112% in experiment [4]; 101% in experiment [5]; 101% in experiment [6]. In addition, the growth is 96.7% in experiment [7], 102% in [8], 101% in [9] and 95% in experiment [10].
For the compound `CCNc1nc(Cl)nc(NCC)n1`, the growth in experiment [1] was 112%; in [2], 107%; in experiment [3], 93.6%; in [4], 93%; in experiment [5] it was 104%; in experiment [6] it was 89.9%. For the same compound, the growth in experiment [7] is 98.2%; in experiment [8] it was 102%; in [9] it was 97.9%; in [10] it was 115%.
On to `COc1cc(C=Nc2cc(Cl)cc(Cl)c2)ccc1N(CCCl)CCCl`, for which the growth in experiment [1] was 96.2%; in [2] it was 81.5%; in [3], 84.1%; in experiment [4] it was 89.8%; in experiment [5], 86.9%; in experiment [6], 63.1%. Besides, the growth in [7] is 93.9%; in [8], 82.9%; in experiment [9], 78.7%; in experiment [10] it was 104%.
For `Nc1nc([Se])c2ncn(C3OC(CO)C(O)C3O)c2n1` (stereo not given), the growth in experiment [1] is 85.6%; in experiment [2], 55.2%; in experiment [3] it was 96.7%; in [4], 98%; in [5], 94.6%; in experiment [6], 93.4%. For the same compound, the growth was 92.2% in experiment [7], 68.5% in experiment [8], 10.1% in [9] and 98.9% in experiment [10].
As for `COC(=O)[C@@H](C)C[C@H](Cc1ccccc1)NC(=O)c1csc([C@@H](C[C@H](C(C)C)N(C)C(=O)[C@@H](NC(=O)[C@H]2CCCCN2C)C2CC2)OC(C)=O)n1`, the growth in experiment [1] was 12.3%; in [2], -12.4% (active); in [3], 32.3%; in experiment [4] it was 38%; in experiment [5], 13.6%; in [6], 27.2%. The growth was -50.1% (active) in experiment [7], 60% in experiment [8], 8.42% (active) in experiment [9] and 60.3% in experiment [10].
On to `C1CCC([PH+](C2CCCCC2)C2CCCCC2[PH+](C2CCCCC2)C2CCCCC2)CC1.O=C(C1[CH-]CCCC1)C1CCCC[N-]1.[Au]` (stereo not given), for which the growth in experiment [1] is 2.02% (active); in experiment [2] it was -43.7% (active); in [3] it was -6.22% (active); in [4], -95.2% (active); in [5], -84.1% (active); in [6] it was -6.85% (active). Moreover, the growth in experiment [7] was -98.8% (active); in [8], -85.8% (active); in [9] it was -95.9% (active); in [10], -69.5% (active).
For `Cc1ccc(C(=O)NCCCOc2ccc(N3C(N)=NC(N)=NC3(C)C)cc2Cl)cc1S(=O)(=O)F`, the growth was 102% in experiment [1]; 59.4% in experiment [2]; 87.6% in experiment [3]; 72.2% in [4]; 37.6% in experiment [5]; 28.5% in experiment [6]. For the same compound, the growth in [7] is 32.9%; in experiment [8], 30.1%; in experiment [9], 26.7%; in experiment [10] it was 104%.
Regarding `CCC1(C)CC(CCNCc2ccccc2O)(c2ccc(C)cc2)CCO1` (stereo not given), the growth was 98.3% in experiment [1]; 107% in [2]; 91.8% in experiment [3]; 102% in experiment [4]; 99.1% in experiment [5]; 99.1% in experiment [6]. Moreover, the growth is 97.7% in [7], 103% in experiment [8], 99.8% in experiment [9] and 106% in [10].
On to `C/C(=C\c1ccn(-c2ccc(N)cc2)n1)[C@@H]1C[C@@H]2O[C@]2(C)CCC[C@H](C)[C@H](O)[C@@H](C)C(=O)C(C)(C)[C@@H](O)CC(=O)O1`, for which the growth in experiment [1] was 20%; in experiment [2], 15.4%; in experiment [3] it was 3.99% (active); in experiment [4], 33.3%; in experiment [5], 25.9%; in experiment [6], 13.2%. The growth is 10.9% in [7], 19.7% in [8], 29.5% in experiment [9] and 59.4% in experiment [10].
Turning to `CCOC(=O)C(Cc1ccc(N(CCCl)CCCl)cc1)NC(=O)C(CC(C)C)NC(C)=O` (stereo not given), the growth in experiment [1] was 35%; in [2] it was 8.7% (active); in [3], 41.6%; in [4], 57.6%; in experiment [5], 25.5%; in experiment [6], 60.9%. The growth is 60.8% in experiment [7], 13.1% in experiment [8], -15.6% (active) in experiment [9] and 6.21% (active) in experiment [10].
On to `CC(C)(C)N1CC1C#N` (stereo not given), for which the growth was 99.6% in experiment [1]; 105% in experiment [2]; 98.3% in experiment [3]; 97.2% in experiment [4]; 100% in [5]; 103% in experiment [6]. For the same compound, the growth in [7] is 105%; in [8], 104%; in experiment [9], 101%; in experiment [10] it was 110%.
For `O=C(Nc1ccc(Br)cc1)c1cc(Br)cc(Br)c1O`, the growth in experiment [1] is -14.6% (active); in experiment [2] it was 23.5%; in [3], -10.5% (active); in [4] it was 11%; in experiment [5], 6.11% (active); in experiment [6], 9.67% (active). For the same compound, the growth in experiment [7] was -71% (active); in experiment [8], -14.2% (active); in [9], -7.5% (active); in experiment [10] it was 33.7%.
With `C=C1C(=O)O[C@H]2[C@H]1CC/C(COC(=O)C(=O)c1cn(Cc3ccccc3)c3ccccc13)=C\CC[C@@]1(C)O[C@@H]21`, the growth in [1] was -45.6% (active); in experiment [2] it was -40.2% (active); in [3], -75.2% (active); in experiment [4] it was 3.39% (active); in experiment [5] it was -88.7% (active); in experiment [6], -57.9% (active). The growth in experiment [7] is -96.6% (active); in experiment [8], -87.4% (active); in [9] it was -93.3% (active); in [10] it was -47.1% (active).
As for `COc1ccc(/C=C/c2cc(OC)c(OC)c(OC)c2)cc1NC(=O)/C=C/c1ccc(F)cc1`, the growth was 25.2% in [1]; 9.9% (active) in experiment [2]; 3.26% (active) in experiment [3]; 33.5% in experiment [4]; 36.8% in experiment [5]; 28.7% in experiment [6]. Besides, the growth is 7.06% (active) in experiment [7], 35.5% in experiment [8], 39% in [9] and 47.2% in experiment [10].
As for `CC(=O)O[C@H](C[C@H](C(C)C)N(C)C(=O)[C@@H](NC(=O)[C@H]1CCCCN1C)C(C)C)c1nc(C(=O)N[C@@H](Cc2ccccc2)C[C@H](C)C(=O)O)c(C)s1`, the growth in experiment [1] is 16.5%; in experiment [2] it was 3.99% (active); in experiment [3], 49.6%; in experiment [4], 38.5%; in experiment [5], 8.94% (active); in [6], 21.3%. Moreover, the growth in experiment [7] is -33.1% (active); in experiment [8] it was 48.1%; in [9] it was 26.6%; in [10], 62.7%.
Turning to `C/C(CC(C)(C)N1CC1)=N\NC(=O)Nc1cccc2ccccc12`, the growth in experiment [1] is 60.8%; in [2], 38.6%; in experiment [3] it was 58.8%; in [4] it was 63.5%; in experiment [5], 57.3%; in experiment [6] it was 64.4%. The growth in experiment [7] was 72.3%; in experiment [8], 68.4%; in [9], 46.1%; in [10] it was 102%.
Consider `CNCc1cccnc1`, for which the growth in experiment [1] is 108%; in experiment [2], 85.7%; in experiment [3] it was 104%; in experiment [4] it was 115%; in experiment [5], 99.6%; in experiment [6], 89%. Further, the growth was 106% in [7], 108% in experiment [8], 98.2% in [9] and 120% in experiment [10].
As for `C[N+](C)(C)Cc1cc(Cl)ccc1O`, the growth is 91.8% in [1]; 97.5% in [2]; 99.3% in experiment [3]; 118% in experiment [4]; 98.7% in [5]; 99.8% in experiment [6]. Also, the growth is 93.1% in experiment [7], 102% in experiment [8], 99% in experiment [9] and 102% in experiment [10].
Consider `C/C=C(\C)C(=O)O[C@@H]1C(O)[C@H]2OC(COC(=O)CCC(=O)CCCCCC[C@H](CCCCC)O[C@@H]3OC(C)[C@H](OC(C)=O)C(O)[C@H]3O2)[C@H]1OC(=O)/C=C/c1ccccc1` (stereo not given in full), for which the growth in [1] was 13%; in experiment [2] it was 5.27% (active); in [3], 1.65% (active); in experiment [4] it was 34.7%; in experiment [5], 8.26% (active); in [6], 21.3%. Further, the growth is -79.1% (active) in experiment [7], -46.8% (active) in [8], -49.9% (active) in experiment [9] and 18.5% in experiment [10].
In the case of `COC(=O)[C@@H](C)C[C@H](Cc1ccccc1)NC(=O)c1csc(CC[C@H](C(C)C)N(C)C(=O)[C@@H](NC(=O)[C@H]2CCCCN2C)C(C)C)n1`, the growth was 10.9% in [1]; 3.34% (active) in [2]; 42.6% in experiment [3]; 35.4% in [4]; 14.8% in experiment [5]; 27.6% in [6]. In addition, the growth in experiment [7] was -19.5% (active); in experiment [8], 40.7%; in experiment [9], 28.6%; in [10], 63.2%.
With `COC(=O)[C@@H](C)C[C@H](Cc1ccccc1)NC(=O)c1nc([C@@H](C[C@H](C(C)C)N(C)C(=O)[C@@H](NC(=O)[C@H]2CCCCN2C)C(C)C)OC(C)=O)sc1C`, the growth in experiment [1] is 12.9%; in [2], 4.71% (active); in experiment [3], 12.7%; in experiment [4], 24.3%; in experiment [5] it was 14.6%; in experiment [6], 28.9%. The growth in [7] is -39.2% (active); in experiment [8], 30.2%; in [9] it was 12.4%; in experiment [10], 66.1%.
On to `O=C([O][Hg][c]1ccccc1)c1ccccc1`, for which the growth was -62.7% (active) in experiment [1]; -14.8% (active) in experiment [2]; -4.27% (active) in experiment [3]; 56.8% in experiment [4]; -31.9% (active) in [5]; 35.4% in experiment [6]. Besides, the growth in experiment [7] was 5.37% (active); in experiment [8] it was -42.3% (active); in [9] it was -80.3% (active); in experiment [10] it was -61.1% (active).
As for `C=COC(=O)CCN1CC1`, the growth in experiment [1] was 109%; in experiment [2], 110%; in [3], 101%; in experiment [4], 96.3%; in experiment [5], 101%; in [6], 97.5%. Besides, the growth was 105% in [7], 97.9% in [8], 100% in experiment [9] and 113% in experiment [10].

The values are drawn from PubChem BioAssay (NCI).
